Results: PubChem BioAssay (NCATS)
Inconclusive results are not listed. Where a call stands in place of a potency, no number is given. Values without a mark were called inactive. Calls of active or inactive are those of the source. The call rests on the fitted dose curve; in most records, active means well fitted inhibition curve with a large enough effect; inconclusive means small, poorly fitted or top-dose-only effect; inactive means flat fitted curve, though single readings scatter.

These compounds were tested against Aldehyde dehydrogenase, mitochondrial (Homo sapiens) (UniProt P05091) (assay: qHTS for Inhibitors of the Aldehyde Dehydrogenase Family (ALDH2) Primary screen (AID 2061308; further: nearly all actives have a fitted effect of over 55% in size)). Settings: ALDH2 enzyme inhibition qHTS, 1536-well; series mostly up to 56 µM.

Row | Structure (SMILES) | activity change, negative = inhibition | Potency
1 | CC1(C)C[C@H]2C3=CCC4[C@@]5(C)CC[C@H](O[C@H]6O[C@H](C(=O)O)[C@@H](O)[C@H](O)[C@H]6O[C@H]6O[C@H](CO)[C@@H](O)[C@H](O)[C@H]6O[C@@H]6O[C@H](CO)[C@@H](O)[C@H](O)[C@H]6O)[C@](C)(CO)C5CC[C@@]4(C)[C@]3(C)CC[C@@]2(C)[C@H](O[C@@H]2OC[C@H](O)[C@H](OC3O[C@H](CO)[C@@H](O)[C@H](O)[C@H]3O)[C@H]2O)[C@@H]1O (stereo partly drawn) | 2.01% [at 11.2 µM] | –
2 | CC1(C)CC[C@]2(C(=O)OC3OC(CO)C(O)C(O)C3O)CC[C@]3(C)C(=CCC4[C@@]5(C)CC[C@H](OC6OC(C(=O)O)C(O)C(OC7OC(CO)C(O)C(O)C7O)C6O)C(C)(C)C5CC[C@]43C)C2C1 (stereo partly drawn) | – | inactive
3 | COc1ccnc2[nH]cc(C(=O)C(=O)N3CCN(C(=O)c4ccccc4)CC3C)c12 (stereo not drawn) | – | inactive
4 | CC(C)S(=O)(=O)NC[C@@H]1CC(c2ccc(N3CCCC3)c(F)c2)=NO1 | – | inactive
5 | CC1=C(C(=O)OCc2ccccc2)C(c2ccc(-c3ccccc3)cc2)NC(=O)N1CCCCCC(=O)O (stereo not drawn) | – | inactive
6 | O=C1C=CC2OC(c3ccccc3)C(O)C2O1 (stereo not drawn) | – | inactive
7 | CO[C@@H]1[C@]2(O)C(=O)N3/C=C\C(C)(C)c4[nH]c5ccccc5c4/C=C\3C(=O)N2[C@]23[C@H](CO)C(C)(C)N2c2ccccc2[C@]13O | – | inactive
8 | CN1C(=O)N(c2cc(Cl)cc(Cl)c2)C(=O)[C@@]1(C)Cc1ccc(Br)cc1 | – | inactive
9 | CC(=O)O[C@@H]1[C@@H](OC(=O)/C=C/c2ccccc2)[C@H](C)O[C@@H](O[C@H]2[C@@H]3C=CO[C@@H](O[C@@H]4O[C@H](CO)[C@@H](O)[C@H](O)[C@H]4O)[C@@H]3[C@@]3(CO)O[C@@H]23)[C@@H]1OC(C)=O | – | inactive
10 | COC(=O)C12CCC(C)C(C)C1C1=CCC3C4(C)CCC(OC(C)=O)C(C)(C)C4CCC3(C)C1(C)CC2 (stereo not drawn) | – | inactive
11 | CC(C)CC(=O)OC1OC=C(CO[C@@H]2O[C@H](CO)[C@@H](O)[C@H](O)[C@H]2O)C2CC(O)C(O)(CO)C12 (stereo partly drawn) | – | inactive
12 | CC1=C(C(=O)OC2OC(COC3OC(CO)C(O)C(O)C3O)C(O)C(O)C2O)C(C)(C)CCC1 (stereo not drawn) | – | inactive
13 | COc1cc2c(cc1OC)N1C(=O)C[C@@]34C=CC[N@+]5([O-])CC[C@H]2[C@H](CC3)[C@@]145 | – | inactive
